# From PMC5540273 (PLoS ONE, 2017)
# Columns and labels:
# DLK = tested on: T1, DLK
# T1 construct: gene MAP3K12
# DMPK2 = tested on: T2, DMPK2
# T2 construct: gene CDC42BPG
# DRAK1 = tested on: T3, DRAK1
# T3 construct: gene STK17A
# 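Further: kd values determined as follow-up on hits from a single-replicate KINOMEscan panel screen.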
structure (smiles),measurement,setting,value
Cc1cccc(-c2nc(Nc3ccc4[nH]ncc4c3)c3ccccc3n2)n1 [GW857175],Kd,CSNK2A1,100 nM
Cc1ccccc1-n1cnc2c(N)ncnc21 [SKF-97510],Kd,DAPK1,> 10000 nM
Cc1cc(N2Cc3ccccc3C2)nc(Nc2ccc(S(=O)(=O)N3CCOCC3)cc2)n1.Cl [GSK1669917],Kd,DAPK3,> 10000 nM
CC(=O)Nc1nc2cnc(Nc3cc(NC(=O)c4cccc(CCC#N)c4)ccc3C)nc2s1,Kd,DDR2,> 10000 nM
Cc1ccc(NC(=O)Nc2cc(C(C)(C)C)nn2-c2ccccc2)cc1 [GSK1014915],Kd,DDR2,410 nM
COc1ccc(CNC(=O)NC2CCN(c3ccnc(Nc4cc(OC)c(OC)c(OC)c4)n3)C2)cc1 (centres unmarked) [GSK1379748],Kd,DLK,5100 nM
Cc1cc(-c2ccc3c(c2)CC[C@@H](N[C@@H](C)c2ccccc2)C3)cnc1N.Cl [GW412617],Kd,DLK,280 nM
Cc1cccc(-c2nc(C)cc(Nc3ccncc3)n2)n1 [GSK257997],Kd,DMPK2,560 nM
COc1ccc2nc(-c3cccc(C)n3)nc(Nc3ccncc3)c2c1 [GSK204919],Kd,DMPK2,510 nM
Nc1nc(-c2nccs2)c(-c2ccnc3ccccc23)s1 [GW693542],Kd,DMPK,> 10000 nM
C[C@@H]1CCCCN1c1cc(-c2ccc3c(N)n[nH]c3c2)nc(N)n1 [GSK2258759],Kd,DRAK1,88 nM
